A selection: hits, their analogues and other compounds. The true share with any hit is near 0.85%.
ZTA counter – counter-screen for EBNA-1 inhibitors: inhibitors of Epstein-Barr virus ZTA | actives 0.15% (n = 320,000) | P03206 | inhibition, % at 11 µM | ZTA-DNA binding, fluorescence polarization; in the data active = inhibition above about 33%
eLon inh – inhibitors of E. coli Lon protease, primary screen, biochemical, fluorescence polarization; purified E. coli Lon protease; P0A9M0; AID 602123, 2011; actives 0.42% (n = 360,000); inhibition, % at 7.94 µM; in the data active = inhibition above about 13%, passing the limit was not always enough;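 note: 0% = enzyme with probe and DMSO and 100% = no enzyme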
Keap1 Nrf2 FP – Keap1-Nrf2 protein-protein interaction inhibitors, primary screen, biochemical, fluorescence polarization, single point; Keap1 Kelch-Nrf2 peptide fluorescence polarization, 1536-well; actives 0.15% (n = 340,000); Kelch-like ECH-associated protein 1 (Homo sapiens), Q14145; inhibition, % at 9.4 µM; AID 504523, 2011; in the data active = inhibition above about 12%;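 note: human Keap1 Kelch domain with fluorescein labeled Nrf2 9mer peptide probe; 0% = neutral control wells and 100% = peptide positive control; higher means more block of Keap1 binding to Nrf2 peptide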
Target sequence (Q14145 whole entry, looked up, the tested form may be a part): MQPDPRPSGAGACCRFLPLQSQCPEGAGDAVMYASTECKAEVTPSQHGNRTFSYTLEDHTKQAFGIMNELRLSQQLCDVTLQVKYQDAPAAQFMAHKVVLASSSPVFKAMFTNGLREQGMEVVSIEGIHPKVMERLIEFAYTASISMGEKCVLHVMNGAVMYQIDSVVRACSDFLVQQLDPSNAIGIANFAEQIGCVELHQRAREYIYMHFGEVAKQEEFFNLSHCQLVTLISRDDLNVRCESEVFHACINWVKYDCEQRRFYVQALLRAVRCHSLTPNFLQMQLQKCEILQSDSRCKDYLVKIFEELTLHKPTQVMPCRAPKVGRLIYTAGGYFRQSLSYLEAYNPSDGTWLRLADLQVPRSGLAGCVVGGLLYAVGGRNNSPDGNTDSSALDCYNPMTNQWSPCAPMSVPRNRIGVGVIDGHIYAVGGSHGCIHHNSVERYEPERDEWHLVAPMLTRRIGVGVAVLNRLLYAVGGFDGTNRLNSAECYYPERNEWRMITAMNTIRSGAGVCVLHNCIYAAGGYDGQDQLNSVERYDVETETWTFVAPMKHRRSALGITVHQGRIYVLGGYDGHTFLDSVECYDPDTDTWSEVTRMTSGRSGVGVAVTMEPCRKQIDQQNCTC
EBNA-1 inh – EBNA-1 DNA-binding inhibitors, primary screen, biochemical, fluorescence polarization. inhibition, % at 14.8 µM. actives 0.34% (n = 300,000); in the data active = inhibition above about 28%
C-LANA FP – inhibitors of KSHV C-LANA binding to DNA, primary screen, biochemical, fluorescence polarization, FAM-LBS DNA, MBP-C-LANA, single point; Kaposi's sarcoma herpesvirus LANA C-terminal domain (residues 932-1162) DNA binding; inhibition, % at 9 µM; actives 0.078% (n = 340,000);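 active = highest replicate inhibition at or above 60% at 9 µM, even if other replicates fall short; inactive = all replicates below 60% inhibition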;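 note: 0% = neutral control wells and 100% = 4 µM acridine orange control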
Keap1 Kelch bind – Keap1 Kelch domain binders by thermal stabilisation, dose response, biophysical, thermal shift, RT-PCR instrument, cherry-pick; shares compounds with Keap1 Nrf2 FP; delta Tm; hits give high values; max delta Tm, degrees C; actives 8% (n = 400); AID 651823, 2012; in the data active = max delta Tm above about 0.48 degrees C
Sypro dye melt – Sypro Orange dye melt without protein, dose response, artefact control for Keap1-Nrf2 interaction inhibitor project, biochemical, thermal shift counterscreen, cherry-pick | shares compounds with Keap1 Nrf2 FP | Sypro Orange dye-only thermal melt, no protein, delta Tm; top dose 26 µM | delta Tm, degrees C (concentration not given with the values) | 140 tested, under 10 active | AID 651858, 2012;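 active = at highest dose tested, delta Tm positive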
The depositor's hits bear a star.

`Cn1cnnc1SCC(=O)NNC(=O)c1ccc([N+](=O)[O-])cc1` gave eLon inh 1, Keap1 Nrf2 FP -2 and C-LANA FP 1.
For CCN(CC)C(=O)CN1CCN(Cc2ccc3c(c2)OCO3)CC1 the results were ZTA counter -6, eLon inh 4, Keap1 Nrf2 FP -1, EBNA-1 inh -7 and C-LANA FP 1.
For CC(=O)c1ccc(NC(=O)CSc2ccc(-c3ccc4c(c3)OCO4)nn2)cc1 the results were ZTA counter 9, eLon inh 6, Keap1 Nrf2 FP -1, EBNA-1 inh 5 and C-LANA FP 1.
OC(CCN1CCC2(CC1)OCCO2)C(F)(F)F (centres undefined) was read as ZTA counter -9, eLon inh 8, Keap1 Nrf2 FP 19*, EBNA-1 inh 5, C-LANA FP 8 and Keap1 Kelch bind -0.12.
`CCOC1(OCC)N=C(N)C2(C#N)C(c3cccc(OC)c3OC)C12C#N` (centres undefined) gave ZTA counter -2, eLon inh 2, Keap1 Nrf2 FP -4, EBNA-1 inh 3 and C-LANA FP 2.
`COc1cc(CC(=O)OCC(=O)c2ccc[nH]2)cc(OC)c1OC` gave eLon inh -21, Keap1 Nrf2 FP -1 and C-LANA FP -6.
CCc1cc(C(=O)c2ccc(OC)cc2)c(N)s1 was read as ZTA counter -3, eLon inh -9, Keap1 Nrf2 FP 26*, EBNA-1 inh 1, C-LANA FP 10 and Keap1 Kelch bind -0.18.
`CCCCN(C(=O)CCCc1nc2ccccc2c(=O)[nH]1)c1c(N)n(CCCC)c(=O)[nH]c1=O` gave ZTA counter -4, eLon inh -1, Keap1 Nrf2 FP 0, EBNA-1 inh 5 and C-LANA FP 2.
For CCOC(=O)c1c(C)[nH]c(C(=O)COC(=O)c2cccnc2Cl)c1C the results were eLon inh -3, Keap1 Nrf2 FP 25*, C-LANA FP 11, Keap1 Kelch bind -0.07 and Sypro dye melt -27.
`COc1cc(Cl)ccc1OCc1cc(C(=O)N(C)CCc2cnn(C)c2)no1` gave ZTA counter -15, eLon inh -1, Keap1 Nrf2 FP -3, EBNA-1 inh 1 and C-LANA FP -1.
Screening CN(CC(=O)Nc1cc(C(F)(F)F)ccc1-n1cncn1)Cc1ccccc1N1CCOCC1 returned eLon inh -3, Keap1 Nrf2 FP 41*, C-LANA FP 19, Keap1 Kelch bind -0.16 and Sypro dye melt -27.
Screening CC1CCN(c2ccc3c(c2)S(=O)(=O)c2ccccc2C3=O)CC1 returned ZTA counter -1, eLon inh -181, Keap1 Nrf2 FP 21*, EBNA-1 inh -7, C-LANA FP 24 and Keap1 Kelch bind 0.32.
`O=C(NCc1cccc(F)c1)c1cccc2c1C(=O)c1ccc(N3CCCC3)cc1S2(=O)=O` gave eLon inh -111, Keap1 Nrf2 FP 15*, C-LANA FP 31 and Keap1 Kelch bind -0.02.
For CNc1nnc(SCC(=O)c2cc(C)n(C3CC3)c2C)s1 the results were ZTA counter -20, eLon inh -1, Keap1 Nrf2 FP 46*, C-LANA FP 26 and Keap1 Kelch bind -0.08.
For CCN(CC)c1ccc(/C=C(\C#N)C(=O)NCc2ccco2)cc1 the results were ZTA counter 3 and EBNA-1 inh 6.
Cc1nnsc1C(=O)N1CCN(c2ccc(F)cc2)CC1 was read as ZTA counter 4, eLon inh -2, Keap1 Nrf2 FP 14*, EBNA-1 inh 4, C-LANA FP 11 and Keap1 Kelch bind -0.15.
For Nc1cccc2cc(S(=O)(=O)O)ccc12 the results were eLon inh -8, Keap1 Nrf2 FP 15*, C-LANA FP 73* and Keap1 Kelch bind 0.24.
CCOC(=O)N1CCN(C(=O)CSc2ccc3nnc(-c4ccccn4)n3n2)CC1 was read as ZTA counter 4, eLon inh 1, Keap1 Nrf2 FP 0, EBNA-1 inh 2 and C-LANA FP -1.
For COc1ccccc1CNC(=O)c1ccccc1NS(C)(=O)=O the results were ZTA counter -4, eLon inh -14, Keap1 Nrf2 FP 21*, EBNA-1 inh -5, C-LANA FP -1 and Keap1 Kelch bind -0.13.
Screening Cc1nnc(NC(=O)c2c(-c3ccccc3)noc2C)s1 returned ZTA counter -15, eLon inh 3, Keap1 Nrf2 FP -2, EBNA-1 inh -1 and C-LANA FP -4.
`COC(=O)c1cccc(NC(=O)CSc2nnc(C)o2)c1` gave ZTA counter 8, eLon inh -3, Keap1 Nrf2 FP -8, EBNA-1 inh 8 and C-LANA FP 1.
For CCCNC(=O)C1(C)CCN(C(=O)c2ccc(F)c(Cl)c2)C1 (centres undefined) the results were eLon inh -11.
For Cc1cc(=O)c2c([nH]1)c(C)cc1[nH]c(C)c(C)c12 the results were ZTA counter -7, eLon inh -112, Keap1 Nrf2 FP 25*, C-LANA FP 51, Keap1 Kelch bind -0.16 and Sypro dye melt -26.
Screening CCSc1ncc(Cl)c(C(=O)Nc2ccccc2OC)n1 returned ZTA counter -10, eLon inh -8, Keap1 Nrf2 FP 23*, EBNA-1 inh 0, C-LANA FP 5 and Keap1 Kelch bind -0.2.
O=C(CCCCl)NC(=S)Nc1ccc(N2CCOCC2)cc1 was read as ZTA counter 6, eLon inh -4, Keap1 Nrf2 FP 33*, EBNA-1 inh -2, C-LANA FP 15, Keap1 Kelch bind -0.14 and Sypro dye melt -22.
Screening Cc1ccc(S(=O)(=O)c2nc(-c3cccs3)oc2N2CCC(C(N)=O)CC2)cc1 returned eLon inh 7, Keap1 Nrf2 FP -9 and C-LANA FP -1.
`Cc1ccc2oc(=O)c3cnn(CC(=O)NCCC(C)C)c3c2c1` gave ZTA counter -8, eLon inh -17, Keap1 Nrf2 FP 31*, EBNA-1 inh 3, C-LANA FP 0, Keap1 Kelch bind -0.17 and Sypro dye melt -26.
Oc1cc(NCCN2CCOCC2)cc2cccnc12 was read as eLon inh 3, Keap1 Nrf2 FP 18*, C-LANA FP 11 and Keap1 Kelch bind -0.12.
